The text below walks through data of PubChem BioAssay (NCI).

Structures are written as SMILES. This is part of a sample that, as a whole, favours compounds with a hit. Of some 83,000 tested, about 20% had one in any assay.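 Plates (96-well) were seeded with cells, treated with compound at one concentration, and incubated for 48 hours before percent growth was determined.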 Unmarked numbers belong to inactive results. Active and inactive are the calls of the source. How the source made its calls: active means growth percent below 10; inactive means the rest.

Experiment in all cases: NCI-60 one-dose screen, 48 h (100 = growth as untreated, 0 = no growth, -100 = all killed)
Common to all, as to details: 10 µM unless noted

In assay [1] the test system is HCT-15 colon.
Assay [2] concerns HT29 colon.
Assay [3] relates to SNB-75 CNS.
For assay [4], the system named is SNB-19 CNS.
Assay [5] concerns U251 CNS.
For assay [6], the system named is PC-3 prostate.
In assay [7] the test system is SK-MEL-5 melanoma.
The subject of assay [8] is UACC-62 melanoma.
In assay [9] the test system is LOX IMVI melanoma.
Assay [10] concerns SK-MEL-28 melanoma.

With `O=C1Nc2ccc(Cl)cc2/C1=C\c1c(-c2ccc(F)cc2)nc2ccccn12`, the growth in [1] is 21.4%; in assay [2], 0.999% (active); in assay [3] it was -49.4% (active); in assay [4], 41.6%; in assay [5], 23.2%; in assay [6], 18.8%. Moreover, the growth is -28.4% (active) in [7], 7.95% (active) in assay [8], -30.1% (active) in [9] and 6.38% (active) in [10].
Take `COc1ccc(-c2cnc(-c3ccncc3-c3cccc(OC)c3)o2)cc1`: the growth in assay [1] is 7.4% (active); in assay [2] it was -36.6% (active); in assay [3] it was 41.2%; in [4], 25.8%; in assay [5], 24.3%; in assay [6], 16.9%. Also, the growth in [7] was -20.4% (active); in assay [8], 24.9%; in assay [9], 27.3%; in assay [10], 57.6%.
With `O=C1NN(C(=O)c2ccccc2)C(c2ccc(Cl)c(Cl)c2)=C/C1=C\c1ccccc1[N+](=O)[O-]`, the growth is -28.1% [6.75 µM] (active) in assay [1]; 4.99% [6.75 µM] (active) in assay [2]; 25.1% [6.75 µM] in [3]; 24.3% [6.75 µM] in assay [4]; 14.7% [6.75 µM] in assay [5]; 9.01% [6.75 µM] (active) in assay [6]. The growth in assay [7] was -65.4% [6.75 µM] (active); in assay [8], -69% [6.75 µM] (active); in assay [9] it was -45.5% [6.75 µM] (active); in assay [10], 27.8% [6.75 µM].
Consider `NNC(=O)CSc1nc2scc(-c3ccccc3)c2c(=O)n1-c1ccccc1`, for which the growth in assay [1] is 101%; in assay [2], 121%; in assay [3], 88.3%; in assay [4], 107%; in [5], 103%; in [6] it was 80.5%. Also, the growth in [7] was 88.4%; in assay [8] it was 90.2%; in [9], 78.7%; in [10] it was 111%.
As for `Cc1[nH]c2ccccc2c1C1=CC(=O)C=CC1=O`, the growth is 74.6% in [1]; 105% in assay [2]; 82.8% in [3]; 93% in assay [4]; 72.4% in assay [5]; 79.3% in assay [6]. Besides, the growth in assay [7] is 85.6%; in assay [8], 75.9%; in assay [9], 79.1%; in assay [10], 104%.
Turning to `NC(=O)c1ccc[n+](Cc2ccccc2)c1`, the growth in [1] was 96.7%; in assay [2] it was 101%; in [3], 95.1%; in assay [4], 106%; in assay [5], 92.8%; in assay [6], 94.6%. For the same compound, the growth in assay [7] is 97.6%; in assay [8], 99.7%; in assay [9] it was 95.6%; in [10], 103%.
Turning to `O=C(Nc1ccccc1)c1cc2ccccc2s1`, the growth in assay [1] was 63.9%; in [2], 104%; in [3], 92.9%; in assay [4], 99.7%; in [5] it was 89.4%; in [6], 82%. The growth in assay [7] was 56.7%; in [8], 67.1%; in assay [9] it was 83.4%; in assay [10] it was 107%.
Regarding `O=C1OCC2=C1C(c1ccccc1)c1cc3c(cc1N2CCO)CCC3` (stereo not given), the growth is 14.1% in assay [1]; 6.75% (active) in assay [2]; 64.4% in assay [3]; -12.2% (active) in assay [4]; 12% in assay [5]; 15.7% in assay [6]. The growth in assay [7] was -29.2% (active); in [8], 31.7%; in assay [9], 28.5%; in assay [10], 42.7%.
For the compound `CCN(CC)CCCC(C)Nc1c(-c2ccccc2)cnc2cc(Cl)ccc12` (stereo not given), the growth in [1] was 29.5%; in assay [2], -33.5% (active); in assay [3] it was 132%; in assay [4], 101%; in assay [5] it was 58.1%; in assay [6] it was 64.5%. The growth in assay [7] is 55.3%; in assay [8] it was 97.2%; in assay [9], 19.2%; in assay [10], 15.3%.
Turning to `O=C1/C=C/[C@@H](O)[C@@H]2C[C@@H](O)C[C@H]2/C=C/CCC[C@H]([C@@H](O)CO)O1`, the growth was 95.3% in assay [1]; 80.2% in [2]; 84% in assay [3]; 66.5% in [4]; 69.1% in assay [5]; 88.7% in [6]. The growth in [7] is 4.48% (active); in assay [8], 62.5%; in assay [9] it was 38.7%; in assay [10], 38.8%.
Turning to `CN(C)c1ccc(C2(Cl)c3ccccc3N(C)c3ccccc32)cc1`, the growth in assay [1] is 64.5%; in assay [2], 12.1%; in [3], 71.2%; in assay [4], 45.5%; in [5], 1.47% (active); in [6] it was 7.45% (active). Besides, the growth in assay [7] is 79.9%; in assay [8] it was 35.2%; in [9], 27.6%; in assay [10], 52.4%.
As for `COC1(OC)C2(Cl)CCC1(Cl)C(Cl)=C2Cl`, the growth is 95% in assay [1]; 101% in assay [2]; 95.6% in [3]; 105% in assay [4]; 97.8% in assay [5]; 100% in assay [6]. Besides, the growth is 102% in assay [7], 101% in assay [8], 94.2% in [9] and 107% in assay [10].
As to `Cc1ccc2c(C)c3c(ccc4ccccc43)c[n+]2c1`, the growth in [1] was 95.8%; in assay [2] it was 88.1%; in assay [3], 65%; in [4], 24%; in assay [5], 24.5%; in assay [6], 52.9%. Also, the growth in assay [7] was -25.6% (active); in assay [8] it was 74.2%; in assay [9], 91.9%; in assay [10], 77.8%.
